A selection: hits, their analogues and other compounds. The true share with any hit is near 3.9%.
CCHFV vOTU inh – CCHFV vOTU protease inhibitors, primary screen, biochemical, Pep-AMC substrate, fluorescence. actives 0.55% (n = 370,000). AID 651958, 2012. Crimean-Congo hemorrhagic fever virus L polyprotein viral ovarian tumor (vOTU) protease …. inhibition, % at 11.5 µM; in the data active means inhibition above about 30%; further: 0% = vehicle wells with enzyme and 100% = no enzyme wells
BoNT F protease – BoNT/F light chain protease inhibitors, primary screen, biochemical, flow cytometry, MLPCN library; actives 0.22% (n = 360,000); Botulinum neurotoxin type F light chain protease (Clostridium botulinum); Multiplex microsphere protease cleavage assay; inhibition, % at 10 µM; in the data active means inhibition above about 35%, passing the limit was not always enough; inconclusive means no clear call, values can overlap the other calls; further: plate controls were buffer without enzyme for full effect and enzyme alone for no effect
BoNT A protease – BoNT/A light chain protease inhibitors, primary screen, biochemical, flow cytometry, MLPCN library | actives 0.17% (n = 360,000) | inhibition, % at 10 µM | multiplex microsphere protease substrate cleavage; further: plate controls were buffer without enzyme for full effect and enzyme alone for no effect
Anthrax LF inh2 – Bacillus anthracis LF protease inhibitors, primary screen, biochemical, multiplex microsphere, MLPCN library; multiplex microsphere protease cleavage assay; inhibition, % at 10 µM; actives 0.12% (n = 360,000); AID 588501, 2011; further: plate controls were buffer without enzyme for full effect and enzyme alone for no effect
Autofluor counter – compound fluorescence in toxin protease inhibitor counterscreen | fluorescence intensity (concentration not given with the values) | actives 3.1% (n = 360,000) | compound autofluorescence counterscreen, microsphere flow cytometry; active compounds read high; in the data active means fluorescence intensity above about 16000; inconclusive means no clear call, values can overlap the other calls
3CLpro inhibitor – SARS-CoV 3CLpro protease inhibitors, primary screen, biochemical, quenched FRET. recombinant SARS-CoV 3CLpro, quenched FRET peptide cleavage. Replicase polyprotein 1ab (Severe acute respiratory syndrome coronavirus), P0C6X7. inhibition, % at 6 µM. AID 1706, 2009. actives 0.14% (n = 290,000); in the data active means inhibition above about 12%
* = called active by the depositor; u = inconclusive; x = no result shown. Unless noted, no stated cut-off is given here; in the data, active means inhibition above about 30%; inconclusive means no clear call, values can overlap the other calls; inactive means below that.

SMILES | CCHFV vOTU inh | BoNT F protease | BoNT A protease | Anthrax LF inh2 | Autofluor counter | 3CLpro inhibitor
Cc1cccc(CN2CCN(c3ccccn3)CC2)c1 | 8.5 | -3.3 | u | -0.6 | 23318* | 7.5
Cc1cc(C)nc(Nc2n[nH]c(COc3ccc4ccccc4c3)n2)n1 | -2.3 | -1.4 | 1.1 | -0.9 | 22079* | -1.3
COC(=O)c1cccnc1N1CCN(c2ccccc2F)CC1 | 7.9 | -0.5 | u | -3.7 | 23700* | -2.1
Cc1ccc(NC(=O)CN(C)C(=O)CCSc2ccc(F)cc2)cc1 | -0.4 | -9.8 | 0.0 | 0.5 | 2991 | x
Cn1c(=O)c2[nH]c(CCC3CCCC3)nc2n(C)c1=O | -8.3 | 3.7 | 0.1 | 1.8 | 3127 | x
CN(C)S(=O)(=O)c1cccc(NC(=S)Nc2cc(Cl)cc(Cl)c2)c1 | 1.4 | -2.1 | u | -0.8 | 23036* | 1.1
O=C(NCc1ccc2c(c1)OCO2)c1cc(-n2cnnc2)ccc1Cl | -10.2 | 1.3 | 1.5 | -0.6 | 19482* | -3.0
O=C1CCCc2c1oc1c2CCCC1 | -14.3 | -1.3 | -0.5 | -5.2 | 2808 | x
CCNC(=O)c1cc(Br)ccc1Cl | -1.9 | -0.5 | -2.4 | -1.2 | 16959* | 2.6
CS(=O)(=O)OC12CCCN(C1)/C(=C/c1ccc(Cl)cc1)C2 (centres undefined) | -2.6 | x | x | x | x | x
CC1(C)CC2(CC(C)(C(=O)CSc3nc4ccccc4s3)OC2=O)C(=O)O1 (centres undefined) | 1.7 | -0.4 | u | -2.2 | 16350* | 0.4
CC(Sc1nc2ccccc2s1)C(=O)Nc1nnc(C(C)C)s1 (centres undefined) | x | -1.8 | -0.8 | 1.2 | 5258 | -0.5
COc1cc([N+](=O)[O-])cc(/C=N/NC(=O)C(C)Nc2cccc3ccccc23)c1O (centres undefined) | 5.2 | -7.3 | -0.5 | 1.0 | 2388 | -12.1
O=C(Nc1ccccc1Sc1ccccc1)c1ccccc1 | 6.7 | -4.5 | 0.4 | -3.7 | 3228 | 2.9
Cn1ccc2c(-c3cccc(C=O)c3)cc3c(c21)C1CCC3C1 (centres undefined) | 2.4 | 0.8 | 1.2 | -7.0 | 4170 | x
O=C(OCc1cn(Cc2ccccc2)nn1)N1CCCC1 | 3.5 | x | x | x | x | x
O=C(Nc1cccc(C(F)(F)F)c1)c1cccn(Cc2ccc3c(c2)OC(F)(F)O3)c1=O | 5.8 | -2.0 | -1.5 | -0.4 | 20449* | -2.2
COc1ccc(C(N)=O)cc1N | -9.1 | 4.9 | 3.6 | -3.2 | 20559* | -3.5
COc1ccc(-c2ccc(S(=O)(=O)N3CCCC3)cc2)cc1 | 10.4 | -9.7 | -0.9 | -5.5 | 4613 | 3.6
CN1CCN(NC(=O)CN2C(=O)/C(=C/c3ccccc3Cl)SC2=S)CC1 | 10.7 | -5.8 | -1.4 | -4.1 | 16697* | 0.1
CCCOc1cc(C)c(S(=O)(=O)NCCOC)cc1C | 5.0 | -7.4 | -7.3 | -0.8 | 21763* | 2.4
COc1ccc(-c2cc(NC=O)c3ncc(-c4cccc(C(=O)NCCN(C)C)c4)n3c2)cn1 | 6.2 | -0.7 | 0.8 | -4.9 | 3480 | x
CC1CN(C(=O)CCNC(=O)c2ccc(Cl)cc2)CC(C)O1 (centres undefined) | -4.9 | 3.3 | 2.3 | 3.8 | 5478 | -3.2
Cc1ccc(S(=O)(=O)c2c(N)n(CCCN(C)C)c3nc4ccccc4nc23)cc1 | -187.5 | u | 1.0 | -16.8 | 3405 | 2.5
CNC(=O)c1cc(Oc2ccc(NC(=O)Nc3ccc(Cl)c(C(F)(F)F)c3)cc2)ccn1 | 11.4 | -2.6 | -0.6 | -6.3 | 4268 | x
N#C/C(=C/c1ccc(Sc2nc3ccccc3[nH]2)o1)c1cccc(Br)c1 | -5.6 | -3.4 | 0.3 | -1.0 | 2873 | 0.5
CCCCn1c(N)c(N(CC(C)C)C(=O)CSCc2c(C)noc2C)c(=O)[nH]c1=O | 3.0 | -5.5 | -0.5 | 0.5 | 4688 | x
COc1ccccc1N1CC(C(=O)Nc2ccc(C)c(S(=O)(=O)N3CCOCC3)c2)CC1=O (centres undefined) | 10.7 | -0.4 | 0.0 | 1.1 | 3948 | x
CC(=O)NC(=S)Nc1ccc(NC(=O)COc2ccc(Cl)cc2Cl)cc1 | -0.8 | -2.4 | 0.2 | -3.5 | 4217 | -1.0

From PubChem
